19 molecules from PubChem BioAssay (NCI) can be followed below.

“And” between values parts separate entries of the source, which are not always exact repeats. Equal values may be shown once. Compounds without any hit were thinned out: in the full panel of roughly 79,000, 15% have a hit. Values without a mark were called inactive. The source made the active and inactive calls. Cut-off read from the data, not from the text of the source: active = growth inhibition above about 70%; inactive = the rest.

The nature of test [1]: NCI Yeast Anticancer Drug Screen. Data for the rad50 strain (AID 155).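 Note: 0% = growth of vehicle-only cultures of the same strain.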 To be noted: S. cerevisiae rad50 strain growth inhibition, stronger effect = higher value; at 50.0 µM unless noted. The method, boiled down: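 Vehicle-treated cultures provide the reference for the growth inhibition reported for compound-exposed, repair-deficient yeast.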
The nature of test [2]: NCI Yeast Anticancer Drug Screen. Data for the mec2-1 strain (AID 157). The note with it: S. cerevisiae mec2-1 strain, stronger effect = higher value; at 50.0 µM unless noted. The method in brief: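 Compounds were applied to mec2-1 yeast cells. Their growth was then compared with that of vehicle-treated cultures to give growth inhibition.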
Test [3] in a line: NCI Yeast Anticancer Drug Screen. Data for the sgs1 mgt1 strain (AID 161).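 Note: 0% = growth of cultures given vehicle only.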 To be noted: S. cerevisiae sgs1 mgt1 strain, stronger effect = higher value; at 50.0 µM unless noted. The method in brief: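 Percent growth inhibition was derived by comparing compound-exposed mutant yeast with vehicle-exposed cultures. The strain carries alterations in DNA damage repair.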
Test [4] can be described thus: NCI Yeast Anticancer Drug Screen. Data for the cln2 rad14 strain (AID 165).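 Note: 0% = growth equal to vehicle treated cultures.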 The note with it: S. cerevisiae cln2 rad14 strain, stronger effect = higher value; at 50.0 µM unless noted. The method in brief: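 Strain: cln2 rad14 yeast, altered in cell cycle control and DNA damage repair. Read-out: growth inhibition vs vehicle.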
Test [5] can be described thus: NCI Yeast Anticancer Drug Screen. Data for the bub3 strain (AID 167). To be noted: S. cerevisiae bub3 mutant strain, stronger effect = higher value; at 50.0 µM unless noted. The method in brief:
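Mutant yeast screening strain plus compound; vehicle-treated cultures serve as the 0% inhibition reference.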

A short description of test [6]: NCI Yeast Anticancer Drug Screen. Data for the mlh1 rad18 strain (AID 175). The note with it: S. cerevisiae mlh1 rad18 strain growth inhibition, stronger effect = higher value; at 50.0 µM unless noted. The method in brief:
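A repair-deficient yeast strain is exposed to test compound, and growth is scored relative to vehicle-treated controls.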

Consider `O=[N+]([O-])c1ccc(Sc2ncnc3c2ncn3C2OC(CO)C(O)C2O)c2nonc12` (centres undefined), for which the growth inhibition was 3.05% in test [1]; -12.4% in test [2]; -2.4% in test [3]; 16.1% in test [4]; -2.95% in test [5]; 33.2% in test [6].
On to `CC(C)/C(Cl)=N/OC(=O)Nc1ccc(F)c(Cl)c1`, for which the growth inhibition was 37.4% in test [1]; 35.3% in test [2]; 89.3% (active) in test [3]; -1.3% in test [4]; 60.8% in test [5]; -36.8% in test [6].
For the molecule `CCOP(=O)(C/C(=N/NC(C)(C)C)C(=O)Nc1nc2ccc(C)cc2s1)OCC`, the growth inhibition in test [1] was -14%; in test [2] it was 3.7%; in test [3] it was -26.1%; in test [4], -30.4%; in test [5] it was -0.5%; in test [6] it was -18.6%.
For the molecule `CC1(C)C=C(C(c2cccc([N+](=O)[O-])c2)N2CCCCC2)C(=O)c2ccccc21` (centres undefined), the growth inhibition in test [1] was -26.9%; in test [2], -10.7%; in test [3], -13.2%; in test [4], -40.9%; in test [5] it was -0.9%; in test [6], -13.3%.
Regarding `COc1ccc(N2C(=O)C/C(=C/c3ccc(C(C)C)cc3)C2=O)cc1`, the growth inhibition is 9.35% in test [1]; -0.05% in test [2]; 11.9% in test [3]; -60% in test [4]; -13.8% in test [5]; 9.15% in test [6].
Regarding `N[N+]#COC1C(C(=O)NN)C1C(=O)NN` (centres undefined), the growth inhibition was -15.9% in test [1]; -10.4% in test [2]; -17.5% in test [3]; 7.75% in test [4]; 7.05% in test [5]; -17.9% in test [6].
As to `CCCCC(CCCC)C(=O)O`, the growth inhibition in test [1] is -22.3%; in test [2], -9.65%; in test [3], -9.85%; in test [4], 50%; in test [5], 10.9%; in test [6], -9.3%.
Regarding `Cc1ccc(S(=O)(=O)OCCN(CCOS(=O)(=O)c2ccc(C)cc2)c2cccc([N+](=O)[O-])c2)cc1`, the growth inhibition in test [1] is 22.9%; in test [2] it was 8.85%; in test [3], 7.85%; in test [4] it was 22.4%; in test [5], -0.3%; in test [6], 21.4%.
Take `CC(C)(Br)C(Br)CCC(C)(Br)C(Br)CO` (centres undefined): the growth inhibition in test [1] was 10.9%; in test [2], -0.7%; in test [3] it was -3.8%; in test [4] it was -12.1%; in test [5], 0.55%; in test [6], -1.3%.
Consider `ClC(=Nc1cccc2ccccc12)N(c1ccccc1)c1ccccc1`, for which the growth inhibition in test [1] is -8.45%; in test [2] it was 7.45%; in test [3], -9.3%; in test [4] it was 3.8%; in test [5], 7.15%; in test [6], -4.05%.
For `O=c1[nH]cc(Br)c(=O)[nH]1`, the growth inhibition is 28.8% in test [1]; 19.7% in test [2]; 13.7% in test [3]; 9.3% in test [4]; 21.9% in test [5]; 37% in test [6].
Take `O=C(O)CCC1NC(/C(=C/c2ccccc2O)NC(=O)c2ccccc2)OC1=O` (centres undefined): the growth inhibition is -0.75% in test [1]; -8.1% in test [2]; -14.1% in test [3]; -19.1% in test [4]; -8.25% in test [5]; -16.1% in test [6].
On to `CC1=NC(C)(C)N(O)C1(C)C`, for which the growth inhibition in test [1] was -21.9%; in test [2], -4.3%; in test [3], -3.05%; in test [4], -0.8%; in test [5], -9%; in test [6] it was -53.5%.
For `C=C(C)CC(=O)O.CC(=O)[CH-]C(C)=O.CC(=O)[CH-]C(C)=O.CC(=O)[CH-]C(C)=O.[Zn+2].[Zn]`, the growth inhibition in test [1] was 30.2%; in test [2], 10.8%; in test [3] it was 16.2%; in test [4] it was 6.8%; in test [5], -0.85%; in test [6], 21.1%.
As to `COc1ccc(C(=O)c2ccc(Br)s2)cc1`, the growth inhibition in test [1] is 5.9%; in test [2], -6.65%; in test [3] it was 12.8%; in test [4] it was -14.4%; in test [5] it was 13.8%; in test [6], 33%.
As to `CCC[n+]1nc2ccccc2c(=Nc2ccccc2[N+](=O)[O-])[n-]1`, the growth inhibition in test [1] was 8.65%; in test [2], 8.75%; in test [3] it was 2.75%; in test [4] it was 7.8%; in test [5], 12.3%; in test [6], 2.45%.
`N=C1OCCN1/N=C/c1ccc([N+](=O)[O-])o1`: the growth inhibition in test [1] was 33.4%; in test [2], -2.3%; in test [3], 66.8%; in test [4], -3.5%; in test [5] it was 20.6%; in test [6] it was 52.2%.
Turning to `Cc1ccc(S(=O)(=O)Oc2ccc(Cl)c(C)c2)cc1`, the growth inhibition in test [1] was 39.5% and -16.1%; in test [2], 6% and -11.8%; in test [3] it was 35.4% and -25.1%; in test [4], 14.1% and -74.5%; in test [5] it was 38.9% and 14.8%; in test [6], 17.8% and 5.1%.
Take `O=C1C=CC(=O)N1c1ccnc(N2C(=O)C=CC2=O)c1`: the growth inhibition in test [1] is 21.4%; in test [2] it was -1.55%; in test [3], 6.1%; in test [4], -7.05%; in test [5], 11.8%; in test [6] it was 10.2%.
